Compound activity (PubChem BioAssay)
Compounds with a hit are over-represented: about 3.9% of the library has one in this group of screens.
ALR inh: human ALR oxidase inhibition via reduced H2O2. P55789. inhibition, % (test concentration not listed). actives 3.8% (n = 290,000). AID 485317. purified ALR, DTT oxidation, H2O2 HRP-luminol luminescence;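 active means mean replicate inhibition above about 79%, with every replicate also reaching it, limit read from the data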
SUMO HTRF inh: blocks human SUMOylation mediated by UBC9; actives 0.36% (n = 290,000); P63279; HTRF SUMOylation assay, SAE1/SAE2 + UBC9, in vitro; inhibition, % at 35 µM; in the data active means inhibition above about 50%, passing the limit was not always enough
Target sequence (P63279 whole entry, looked up): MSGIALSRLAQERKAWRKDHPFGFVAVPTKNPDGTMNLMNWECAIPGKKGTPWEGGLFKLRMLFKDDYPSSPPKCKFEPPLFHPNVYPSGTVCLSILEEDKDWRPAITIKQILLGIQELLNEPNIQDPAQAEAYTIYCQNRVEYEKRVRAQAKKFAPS
NTR1 agonist: agonists of human neurotensin receptor NTR1; P30989; NTR1-U2OS beta-arrestin-GFP spot imaging, agonist mode; activation, % at 20 µM; actives 0.17% (n = 330,000); AID 493036;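 active means activation at or above 40% of the spot to cytoplasm intensity ratio, with at least 20 cells analyzed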;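 further: 0% = DMSO without peptide and 100% = 100 nM NTR1 peptide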
Target sequence (P30989 whole entry, looked up): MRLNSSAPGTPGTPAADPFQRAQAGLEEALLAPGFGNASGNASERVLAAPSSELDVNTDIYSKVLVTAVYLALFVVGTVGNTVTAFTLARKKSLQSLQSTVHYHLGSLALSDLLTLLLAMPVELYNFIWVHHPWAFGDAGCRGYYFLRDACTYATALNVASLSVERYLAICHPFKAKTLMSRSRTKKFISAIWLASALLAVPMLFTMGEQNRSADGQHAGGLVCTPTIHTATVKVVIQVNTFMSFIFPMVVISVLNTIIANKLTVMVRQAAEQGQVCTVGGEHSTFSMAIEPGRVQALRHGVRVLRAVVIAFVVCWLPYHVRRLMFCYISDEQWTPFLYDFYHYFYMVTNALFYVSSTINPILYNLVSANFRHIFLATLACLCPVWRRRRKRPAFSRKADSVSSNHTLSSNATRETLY
H9c2 protect: myocardial damage modulation in H9c2 cells. H9c2 cardiomyocytes, H2O2 injury protection, ATPLite, 2 h. protection from H2O2 cell death, % at 20 µM. actives 0.63% (n = 360,000);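 active means compounds giving at least 50% protection of heart cells from peroxide-induced death in the single-dose screen, raw or plate-pattern-corrected value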;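 further: 0% = DMSO wells with peroxide and 100% = DMSO wells without peroxide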
* hit, by the source's call; u = inconclusive; x = no result shown.

SMILES	ALR inh	SUMO HTRF inh	NTR1 agonist	H9c2 protect
CCc1noc(C)c1C(=O)Nc1cccc2ncccc12	-26	6	2	6
COc1ccc(-c2ccc(CO)o2)cc1N	99*	-8	-1	-3
O=C1C(Cl)=C(NCCCN2CCOCC2)C(=O)N1CCc1ccccc1	6	24	1	5
COc1ccc(-n2cc(-c3ccccc3)c3c(N4CCOCC4)ncnc32)cc1	x	-5	7	58*
CCCS(=O)(=O)N1CCN(S(=O)(=O)c2ccccc2)CC1	x	12	6	-2
CCCn1c(NCc2c[nH]c3ccccc23)nc2ccccc21	x	-15	-1	-12
O=C(CCSc1nc(-c2ccco2)cc(C(F)(F)F)n1)NCC1CCCO1 (configuration not stated)	6	8	0	8
C[N+]1(CC(=O)NNc2c3ccccc3nc3ccccc23)CCOCC1	99*	-8	1	x
CCOC(=O)C1(C)CCN1C(=O)c1ccco1 (configuration not stated)	x	x	x	4
C=CCN(CC=C)CCOc1ccccc1	-40	16	1	-12
O=C1c2cc(O)c(O)cc2S(=O)(=O)C1c1ccccc1 (configuration not stated)	99*	x	1	0
O=C(NCCCn1ccnc1)C(=O)NCC(c1ccco1)N1CCN(c2ccccc2)CC1 (configuration not stated)	99*	13	1	24
O=S(=O)(c1cccs1)n1cnc2ccccc21	97*	20	-2	12
COc1cc(/C=C(/C#N)C(=O)Nc2ccccc2)ccc1OCc1ccc(C(=O)O)cc1	-5	5	0	22
CCn1c2ccccc2c2cc(NC(=O)c3ccccc3-c3ccccc3C(=O)O)ccc21	98*	24	2	-4
Cc1ccc2[nH]c(C(=O)O)c(-c3ccccc3)c2c1	98*	14	4	-4
c1ccc2c(c1)CCN(c1nc3ccccc3n3cnnc13)C2	0	11	14	58*
CC(Sc1nnc(-c2cccs2)n1Cc1ccccc1)C(=O)NCc1ccc2c(c1)OCO2 (configuration not stated)	-9	7	0	-8
CCCC(c1nnnn1Cc1cccs1)N1CCN(c2ccc(OC)cc2)CC1 (configuration not stated)	39	-1	-3	9
O=C(NN=Cc1ccc(O)cc1O)c1ccccc1NS(=O)(=O)c1cccs1	64	x	2	51*
Cc1nc2nc(SCC(N)=O)[nH]c2cc1Br	-7	5	1	5
Cc1ccc(C(=O)CC(SCC(=O)O)c2ccc([N+](=O)[O-])cc2)cc1 (configuration not stated)	99*	7	1	-3
C/C(=N\NC(=O)c1cc(O)cc(O)c1)c1ccc(NC(=O)Cc2ccccc2)cc1	14	x	0	-1
CC(=O)NC(c1ccco1)c1cc(Cl)c2ccccc2c1O (configuration not stated)	88*	x	2	-4
COc1ccccc1N1CCN(C(c2cccs2)C(C)NC(=O)c2cccnc2)CC1 (configuration not stated)	98*	0	0	11
SMILES	ALR inh	SUMO HTRF inh	NTR1 agonist	H9c2 protect
COCCNC(=O)C(=O)NCC(c1ccc2c(c1)OCO2)N1CCN(c2ccc(F)cc2)CC1 (configuration not stated)	31	-7	-1	0
CCOC(=O)Cn1c(=N)n(Cc2ccccc2F)c2ccccc21	-4	-4	2	-8
Cc1cccc(N/N=C/c2ccncc2)c1	99*	9	0	-4
CCN(CC)c1ccc(CN(C(=O)c2cccs2)C2CCS(=O)(=O)C2)cc1 (configuration not stated)	99*	x	0	-4
CCN1/C(=C/C=C/C=C/c2sc3ccccc3[n+]2CC)Sc2ccccc21	x	7	19	x
CC(=O)c1ccc(NC(=O)Nc2cccnc2)cc1	-8	58*	1	-14
Clc1ccc(CN2C3=NCCN3c3ccccc32)cc1Cl	98*	14	2	-6
Cc1cc(NS(=O)(=O)c2ccc(Nc3nc(-c4ccc(O)cc4)cs3)cc2)no1	100*	16	1	1
CN(CC(=O)Nc1ccc(F)cc1)C(=O)c1ccc(OCc2cn3ccccc3n2)cc1	-3	x	1	-2
O=C(CC(=O)N/N=C/c1ccc(O)cc1)N/N=C/c1ccc(O)cc1	99*	0	2	-1
Cc1ccc(CNC(=O)C(NS(=O)(=O)c2ccc3nc(C)sc3c2)C(C)C)cc1 (configuration not stated)	93*	2	4	4
CCCCn1c(NCc2ccncc2)nc2ccccc21	23	18	1	3
CC1CCc2sc(-c3n[nH]c(=S)o3)cc2C1 (configuration not stated)	98*	16	-1	-10
CCN(CCCNC(=O)CCNC(=O)Cn1cnc2ccccc2c1=O)c1cccc(C)c1	99*	6	-3	3
C=CCn1c(NC(=O)CC)c(C(=O)OCC)sc1=S	3	25	1	2
O=C1CSC(=S)N1/N=C/c1cc(Br)ccc1O	98*	-11	x	x
CC1(C)CC(=O)C(C(C2=C(O)CC(C)(C)CC2=O)c2ccc(O)c([N+](=O)[O-])c2)=C(O)C1	97*	17	2	5
CCOc1cc(/C=C(\C#N)C(N)=O)ccc1OS(=O)(=O)c1ccccc1	98*	1	16	2
Cc1c(C#N)c(N)nc2c3c(sc12)NC(=O)CC3c1ccccc1 (configuration not stated)	-13	0	2	50*
COc1ccc2c(c1)[nH]c1c(N3CCN(Cc4ccc5c(c4)OCO5)CC3)ncnc12	-17	-4	43*	-21
Fc1ccc(-c2ccnc3nc(N4CCOCC4)nn23)cc1	x	52*	0	-1
COc1cccc(-c2nc(CS(=O)(=O)CC(=O)NC3CCCCCC3)c(C)o2)c1	98*	9	6	-4
c1ccc(CN2C3=NCCN3c3ccccc32)cc1	96*	17	0	5
COc1ccc(C(=O)NC(=O)COC(=O)c2ccc3ncsc3c2)cc1	x	68*	-1	x
CC(OC(=O)CCC1CCCC1)C(=O)Nc1ccccc1[N+](=O)[O-] (configuration not stated)	5	x	1	-4
SMILES	ALR inh	SUMO HTRF inh	NTR1 agonist	H9c2 protect
C#CCNC(=O)C1=C[C@@H](C2CCCCC2)C[C@@H](OCCCCO)O1	-4	3	0	-1
O=C(C1CCCCC1)N1CCCn2c1nc1ccccc12	-4	4	2	3
COc1cccc([C@@H]2Oc3ccc(OC)cc3C(=O)[C@H]2O)c1	0	16	0	7
Cc1ccc(C)c(NC(=O)CSc2sc3c(O)cc(=O)[nH]c3c2C#N)c1	u	16	0	2
O=C(CSc1nnc(SCc2ccccc2)s1)N/N=C/C=C\c1ccco1	97*	71	2	-4
N/C(=N\OC(=O)c1ccco1)c1ccc(Cl)cc1	99*	9	0	-4
COC(=O)c1c(C(=O)OC)c(-c2ccc(Cl)c(Cl)c2)n2c1CCC2	-11	12	6	-17
CNc1ccccc1-n1ccc(-c2ccccc2)n1	94*	-2	-1	3
COc1cccc(NC(=O)CSc2nnc(COc3ccc4c(c3)CCCC4)o2)c1	3	16	5	-16
COc1ccc(-c2cc(C(F)(F)F)c(C#N)c(SCC(=O)Nc3ccc(C)cc3)n2)cc1	4	2	0	13
CCn1nc(C(=O)NNC(=O)C(Cc2ccccc2)NC(N)=O)c2ccccc2c1=O (configuration not stated)	-4	x	1	6
